Source: PubChem BioAssay AID588477 (NMMLSC, 2011)
Activity calls are given as the source filed them.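 How the source made its calls: active means valid curve fit with half-effect dose at most 10 µM and total binding change across doses of 30 points or more; inactive means the rest.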

system: Rac wt; test: small GTPase nucleotide-binding inhibition, multiplex panel – biochemical, round 1 SAR, Mg buffer, multiplex flow cytometry, selectivity assay for Cdc42 probe extension project, SAR follow-up (AID 588477); conditions: GST-GTPase beads, Bodipy-GTP binding; series mostly up to 100 µM

outcome, inactive:
O=C(C#Cc1ccccc1)c1cccc([N+](=O)[O-])c1
NS(=O)(=O)c1ccc(N2N=C(c3ccccc3)CC2c2ccccc2)cc1 (stereo not drawn)
COc1ccc(C2CC(c3ccccc3)=NN2c2ccc(S(N)(=O)=O)cc2)cc1 (stereo not drawn)
